Here are results for 91 compounds from PubChem BioAssay AID463173 (ICCB-Longwood Screening Facility, Harvard Medical School, 2010).

Among all 52,000 compounds or so, about 4,300 (8.3%) were called active. Cut-off read from the data, not from the text of the source: active = survival mostly below about 52% (no sharp cut-off); inactive = mostly above about 56%. What follows is part of a selection rich in actives, with near analogues and random picks from the rest.

The experiment concerns DeltatarO mutant. As to the kind of experiment: growth inhibition of S. aureus wild type versus tarO mutant, primary screen, teichoic acid synthesis inhibitors, RN4220, OD600 (AID 463173). The note with it: OD600, 18 h, hits give low values, screened at 18.75 µg/mL (by protocol).
Turning to `O=C(NCCc1ccccc1)c1cc(-c2cccc(Cl)c2)on1`, the survival is 76% (inactive). Turning to `Cc1ccc(NC(=O)C(Cc2ccccc2)n2cccc2)cc1` (stereo unspecified), the survival is 76% (inactive). As for `O=C(NCC(c1cccs1)S(=O)(=O)c1ccccc1)c1ccc(C(F)(F)F)cc1` (stereo unspecified), the survival is 90% (inactive).

As for `CCOC(=O)N1CCC(NC(=O)c2ccc3c(c2)N(Cc2cc(C)ccc2C)C(=O)c2ccccc2S3=O)CC1` (stereo unspecified), the survival was 42% (active). As to `CCCc1cnc2c(c1SCC(=O)N1CCC(C)CC1)c(=O)n(C)c(=O)n2C`, the survival is 96% (inactive). The figure for `CN(Cc1ccccc1)C(=O)c1cc2c(s1)-c1ccc(Cl)cc1SC2` is 86% (inactive); for `COc1cccc(C(=O)NCCc2csc(-c3cccc(F)c3)n2)c1OC` it is 75% (inactive). As for `CCOc1ccc(NC(=O)c2cc3nc(-c4ccc(OC)cc4)cc(C(F)(F)F)n3n2)cc1`, the survival is 134% (inactive). For the compound `CN(C)c1ccc(CNC(=O)C2CCN(c3nc4ccccc4[nH]3)CC2)cc1`, the survival was 63% (inactive). Regarding `CCOC(=O)c1cccc(NC(=O)Cn2c(=O)c3cccn3c3ccccc32)c1`, the survival is 100% (inactive). On to `Cn1c(C(=O)Nc2ccc(OC(F)(F)F)cc2)cc2c(=O)n3ccccc3nc21`, for which the survival was 55% (active). Turning to `CSc1nnc(NC(=O)c2cc(=O)c3cc(C)c(C)cc3o2)s1`, the survival was 52% (inactive).

As for `Cc1ccc(NC(=O)CSc2nc(C)c(Cc3ccccc3)c(=O)[nH]2)cc1`, the survival was 48% (inactive). The figure for `O=C(Nc1ccc(-c2nc3ccccc3s2)c(O)c1)c1ccc(Br)cc1` is 87% (inactive); for `CCCCNC(=O)c1nn(-c2ccc(CC)cc2)nc1CO` it is 41% (active); for `CCc1ccc(CNC(=O)c2c(C)oc3ncn(CC(C)C)c(=O)c23)cc1` it is 88% (inactive). As for `Cc1ccc(-c2nc3ccccc3s2)cc1NC(=O)COc1ccccc1`, the survival is 54% (inactive). For `CCCCOc1ccc(C2(C(=O)O)CCCC2)cc1`, the survival was 103% (inactive).

As to `CCOC(=O)c1c(S(=O)(=O)N2CCCC(C(=O)N(C)Cc3ccccc3)C2)c(C)n(C)c1C` (stereo unspecified), the survival was 92% (inactive). The figure for `CCOc1ccc(C(CC(=O)Nc2ccc(C(=O)OC)cc2)N2Cc3ccccc3C2=O)cc1OC` (stereo unspecified) is 73% (inactive). As to `N#Cc1c(NC(=O)C2CC(=O)NN2Cc2ccccc2)sc2c1CCCC2` (stereo unspecified), the survival was 82% (inactive). To `CCc1ccc(C(=O)COC(=O)C(Cc2c[nH]c3ccccc23)NC(=O)c2ccc(Br)cc2)cc1` (stereo unspecified) belongs 142% (inactive); to `COC(=O)Cc1c(C)c2cc3c(c(C)c2oc1=O)OCN(CCc1ccc(F)cc1)C3`, 44% (inactive).

In the case of `Cc1ccccc1NC(=O)/C(C#N)=C/c1ccc(Cl)cc1Cl`, the survival is 32% (active). The figure for `CCCS(=O)(=O)Nc1cc(-c2cn3cccc(C)c3n2)ccc1C` is 59% (inactive); for `CCOCCc1nn2c(=O)cc(COC(=O)c3cccc(C)c3)nc2s1` it is -5% (active). The figure for `CCOC(=O)c1cc(S(=O)(=O)Nc2ccccc2OCC)[nH]n1` is 72% (inactive). In the case of `CN1C(C(=O)Nc2ccc(F)cc2F)=CC(c2cccs2)=NS1(=O)=O`, the survival is 99% (inactive). Consider `Cn1c(=O)c2c(nc(SCC(=O)Nc3ccc(F)cc3)n2Cc2ccccc2F)n(C)c1=O`, for which the survival is 140% (inactive). In the case of `COc1cc(Cl)c(C)cc1NC(=O)Cn1ncc2c3ccccc3n(Cc3ccccc3)c2c1=O`, the survival was 83% (inactive). The figure for `Cc1cc(C)c(Nc2nn3c(=O)c4cc5c(cc4nc3s2)OCO5)c(C)c1` is 51% (inactive); for `COc1ccc(C(=O)c2sc3nc(-c4ccc(C)cc4)cc(C(F)(F)F)c3c2N)cc1` it is 134% (inactive).

As to `CN(CC(=O)Nc1ccc(F)cc1F)S(=O)(=O)c1cccc2nsnc12`, the survival was 92% (inactive). For `Cc1cc(C)cc(NC(=O)CN(c2cc(C(F)(F)F)ccc2Cl)S(=O)(=O)c2ccccc2)c1`, the survival is 79% (inactive). The figure for `Cc1ccc(-c2nn(CC(=O)NC3CCCC3)c3c2cnc2ccc(F)cc23)cc1C` is 93% (inactive); for `Cc1ccc(CN(Cc2ccco2)C(=O)COc2cccc(C)c2C)o1` it is 66% (inactive).

`COc1ccc(CCNC(=O)c2c(O)nc3ccccn3c2=O)cc1`: the survival was 81% (inactive). For the compound `Cc1nc(SCC(N)=O)c2c3c(sc2n1)CCCC3`, the survival was 80% (inactive). `COc1ccccc1/C=C/c1nc(C#N)c(NCC(C)C)o1`: the survival was 47% (active).

As to `CCC(Oc1ccccc1-c1nnc(-c2ccccc2)o1)C(=O)Nc1ccc(C(C)=O)cc1` (stereo unspecified), the survival was 112% (inactive). Turning to `Cc1ccc(-c2ccc(CCC(=O)O)n2-c2ccc(C(N)=O)cc2)cc1`, the survival is 60% (inactive). On to `O=C(CSc1nnc(-c2cccs2)o1)N1c2ccccc2CCc2ccccc21`, for which the survival is 70% (inactive). For `Cn1c(=O)n(C)c2cc(NC(=O)C(F)(F)F)ccc21`, the survival is 94% (inactive). Consider `O=C(COCc1cc(-c2ccc3c(c2)OCO3)on1)NCc1ccc(F)cc1`, for which the survival is 85% (inactive). Regarding `COc1ccc(Cl)cc1NC(=O)c1cc(S(=O)(=O)N(C)Cc2ccccc2)ccc1F`, the survival was 74% (inactive). Regarding `CCOc1cc(C(=O)Nc2ccc(-c3nc4cc(Cl)ccc4o3)cc2)cc(OCC)c1OCC`, the survival is 67% (inactive). For the compound `COc1ccc(-n2c(SCC(=O)NCc3ccccc3)nc3c([nH]c4ccccc43)c2=O)cc1`, the survival is 93% (inactive). In the case of `Cc1cccc(N2CCN(C(=O)C3CCCN(C(=O)c4cc5sccc5n4C)C3)CC2)c1C` (stereo unspecified), the survival is 53% (active). As for `CN(C)c1ccc(C(CNC(=O)c2ccccc2Cl)N2CCCC2)cc1` (stereo unspecified), the survival was 81% (inactive). As to `Cc1cccc(CSc2ncc(Cl)c(C(=O)Nc3sc4c(c3C(N)=O)CCCC4)n2)c1`, the survival was 112% (inactive). For the compound `COc1ccc(CCNC(=O)c2ccc3c(c2)N(Cc2cccc(Cl)c2)C(=O)c2ccccc2S3=O)cc1OC` (stereo unspecified), the survival was 94% (inactive). Consider `COCCNC(=O)c1ccc2c(c1)NC(=O)C(CS(=O)(=O)Cc1ccc(F)cc1Cl)N2` (stereo unspecified), for which the survival was 130% (inactive). Turning to `Cc1cccc(C)c1OCCCn1c(CCNC(=O)C2CCCCC2)nc2ccccc21`, the survival was 1% (active). For the compound `COc1cc(NC(=O)c2noc3c2CC(C(C)(C)C)CC3)cc(OC)c1OC` (stereo unspecified), the survival is 40% (active). Take `Cc1ccc2c(Sc3ccc(Cl)cc3)c(C(=O)N3CCCCC3)[nH]c2c1`: the survival is 85% (inactive).

Regarding `COc1ccccc1CNC(=O)C1CCN(c2ncnc3c2nc2n3CCCCC2)CC1`, the survival was 94% (inactive). To `O=C(Cn1cnc2c(nc3n2CCCCC3)c1=O)Nc1cccc(C(F)(F)F)c1` belongs 83% (inactive). For the compound `CCOc1cc(C(=O)Nc2ccc3nc(N4CCN(C)CC4)cc(C)c3c2)cc(OCC)c1OCC`, the survival is 137% (inactive). For the compound `COc1c(Cl)cc(Cl)cc1CNCCSc1nnnn1C`, the survival is 74% (inactive).

As for `Cc1cc(C(=O)O)c(CN2CCCC2)o1`, the survival was 74% (active). With `CCC1SC(C)C/C(=N\O)C1C` (stereo unspecified), the survival is 105% (inactive). To `Cc1ccc(-n2nc3ccc(NC(=O)COc4ccccc4C)cc3n2)cc1` belongs 72% (inactive); to `Cc1ccc(S(=O)(=O)c2nc(-c3cccs3)oc2SCC(=O)Nc2cc(C)cc(C)c2)cc1`, 70% (inactive). Consider `CCc1nnc(NC(=O)c2nc(SCc3cccc(C)c3)ncc2Cl)s1`, for which the survival is 5% (active). Turning to `Cc1ccc(-c2cc(NC(=O)C(C)Oc3ccc(C)c(C)c3)on2)cc1` (stereo unspecified), the survival is 93% (inactive). For the compound `Cc1ccc(-c2nnn3c2nc(NCCc2ccccc2)c2ccccc23)cc1`, the survival was 112% (inactive). Consider `Cc1ccc(C(=O)c2cn(Cc3ccc(Cl)cc3)c3nc(C)ccc3c2=O)cc1`, for which the survival is 34% (inactive). As for `Cc1ccc(NC(=O)CCn2c(=O)c3cccn3c3ccccc32)cc1Cl`, the survival was 45% (active). For the compound `Cc1cccc(NC(=O)C(Cc2ccccc2)n2cccc2)c1C` (stereo unspecified), the survival was 75% (inactive). Consider `Cc1nnc(NC(=O)CSCc2cc(=O)c3ccc(C)c(C)c3[nH]2)s1`, for which the survival was 73% (inactive). Turning to `COc1ccc(-c2cn3nc(N4CCCC(C(=O)Nc5cc(C)cc(C)c5)C4)sc3n2)cc1` (stereo unspecified), the survival was 75% (inactive). To `CCN(CC)c1ncnc2c1cnn2-c1cc(Cl)ccc1C` belongs -5% (active); to `COc1cccc(NC(=O)C2CCCN2S(=O)(=O)c2ccc3nc(-c4ccccc4)[nH]c3c2)c1` (stereo unspecified), 44% (active); to `Cc1ccc(OC(=O)c2ccco2)cc1C`, 61% (inactive).

On to `CCOc1ccc(C2=NC(c3ccc(OC)cc3)=Nc3ccc(Cl)cc3N2)cc1`, for which the survival was 71% (inactive).

For the compound `COc1ccc(NC(=O)CSc2ncc(-c3ccc(Cl)cc3)[nH]2)cc1OC`, the survival was 78% (inactive). For the compound `COCCn1c(COc2cccc(OC)c2)nnc1SCC(=O)NC1CCCC1`, the survival is 82% (inactive).

With `CCCN(CCC)CC(O)Cn1cc(/C=C/C(=O)c2ccc(Br)cc2)c2ccccc21` (stereo unspecified), the survival is 66% (inactive).

Consider `CC1CCC(Nc2nc3c(-c4cccc(C(F)(F)F)c4)nnn3c3ccccc23)CC1` (stereo unspecified), for which the survival is -3% (active).

Consider `Cc1ccc(NC(=O)c2nc(S(C)(=O)=O)ncc2N(Cc2ccccc2)Cc2ccco2)c(C)c1`, for which the survival was 53% (inactive). Regarding `CCn1c(=O)c(C(=O)Nc2cc(OC)c(OC)c(OC)c2)nc2ccccc21`, the survival was 89% (inactive).

`CCCN(C(=O)c1cc2c(s1)-c1ccccc1OC2)c1ccc(C(C)C)cc1`: the survival is -3% (active). With `O=C(Nc1ccccc1C(F)(F)F)c1noc2c1CCCC2`, the survival was 63% (inactive). Consider `CSc1cccc(NC(=O)Cn2c(=O)n(Cc3ccccc3)c(=O)c3sc4ccccc4c32)c1`, for which the survival was 91% (inactive). Turning to `COc1cc(C(CC(=O)Nc2cccc(C(C)=O)c2)N2Cc3ccccc3C2=O)cc(OC)c1OC` (stereo unspecified), the survival is 67% (inactive). With `Cc1ccc(Cl)cc1-n1c(=O)cc(N2CCN(c3ccccc3)CC2)[nH]c1=O`, the survival is 92% (inactive).

With `O=S(=O)(c1ccccc1)c1nc(-c2cccc(Cl)c2)oc1N1CCOCC1`, the survival was 57% (inactive). As for `O=C(NCCc1ccc(Cl)cc1)C(=O)NCC(c1cccs1)S(=O)(=O)c1ccccc1` (stereo unspecified), the survival was 77% (inactive). With `CCOc1ccc(CCNC(=O)c2sc3ncccc3c2-n2c(C)ccc2C)cc1`, the survival is 106% (inactive). Take `Cc1ccc2nc(Cl)c3cc(C(=O)N4CCCCC4)sc3c2c1`: the survival was -8% (active). As to `COc1ccc(NC(=O)CCn2c(=O)c3cccn3c3cccnc32)c(OC)c1`, the survival was 103% (inactive).
